Compound activity from PubChem BioAssay.
Pf growth 96h: P. falciparum growth inhibition at 96 hour, primary screen for plastid delayed-death inhibitors; P. falciparum luciferase reporter growth, 96 h; Potency, µM (doses to about 28.7 µM), hits mostly inhibitors; hit rate 6.9% among 320,000
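P. falciparum expressing integrated firefly luciferase, in erythrocytes at 2% hematocrit, 0.05% parasitemia, incubated with compounds 96 h at 37 C, 5% CO2. Growth inhibition read as loss of luminescence; two-generation exposure targets delayed-death apicoplast inhibitors.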
Giardia FBPA inh: Giardia lamblia aldolase inhibition. A8B2U2. Potency, µM (highest dose often 59.6 µM), hits mostly inhibitors. hit rate 0.71% among 290,000. purified Giardia FBPA; further: nearly all actives have a fitted effect of over 55% in size
Target sequence (A8B2U2 whole entry, looked up): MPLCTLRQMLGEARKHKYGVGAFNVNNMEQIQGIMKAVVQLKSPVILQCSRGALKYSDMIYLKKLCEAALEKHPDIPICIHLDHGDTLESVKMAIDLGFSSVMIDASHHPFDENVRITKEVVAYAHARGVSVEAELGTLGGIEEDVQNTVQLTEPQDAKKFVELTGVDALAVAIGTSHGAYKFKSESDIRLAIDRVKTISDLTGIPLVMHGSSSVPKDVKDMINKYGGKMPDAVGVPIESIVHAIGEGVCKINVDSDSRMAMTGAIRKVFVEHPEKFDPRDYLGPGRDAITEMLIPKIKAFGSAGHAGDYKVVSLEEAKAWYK
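Giardia FBPA (40 nM reagent) was preincubated 10 min at RT with compound (up to 57.5 uM final), then substrate plus GAPDH/TPI/NAD/arsenate coupling system with diaphorase/resazurin was added; resorufin fluorescence (525/598 nm) was read after 20 min.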
CHX counter-1: counter-screen hit for Shiga toxin inhibitors, cycloheximide. max response, %. hit rate 12% among 300,000. cell reporter, cycloheximide protein synthesis inhibition counterscreen. AID 2314; in the data active means max response mostly above about 13%, no sharp cut-off; inactive means mostly below about 14%; further: read at 38.3 µM for the half of the compounds with a filed dose
Shiga inhibitor: blocks Shiga toxin action in Vero cells. Vero cells, Shiga toxin protein synthesis inhibition reporter. inhibition, % at 38.7 µM. hit rate 9.2% among 290,000; in the data active means inhibition mostly above about 28%, no sharp cut-off; inactive means mostly below about 43%
Pf growth 48h: P. falciparum growth inhibition at 48 hours (one generation) | Potency, µM (titrated, usually from 28.7 µM), hits mostly inhibitors | AID 504832 | P. falciparum luciferase growth in erythrocytes, 48 h | hit rate 5.9% among 310,000
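Luminescence readout; reporter = integrated firefly luciferase in P. falciparum. RBC culture at 2% hematocrit, 0.1% parasitemia final, 37 C/5% CO2; decreased signal taken as growth inhibition.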
NS1 inh: blocks influenza NS1 protein function | Potency, µM (highest dose often 46.1 µM) | hit rate 0.4% among 270,000; calls by dose curve; further: actives are rising curves; nearly all actives have a fitted effect of over 50% in size
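Growth recovery, yeast-based: influenza A NS1 expressed in S. cerevisiae causes slow growth, and suppressors are detected by OD600. The parent strain without NS1 is used as positive control.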
CHX counter-2: counter-screen for Shiga toxin inhibitors: cycloheximide protein synthesis block; shares compounds with Shiga inhibitor; hit rate 3% among 510; Potency, µM (series often up to 38.3 µM), usual class: activators; Cycloheximide counterscreen, protein synthesis reporter, Shiga toxin assay; AID 2318; calls by dose curve
Of the large screens only hits and unclear results are named; the others gave an inactive call (follow-up assays come after a bar, where shown). A selection: hits, their analogues and other compounds. The true share with any hit is near 21%. Unless noted, the call rests on the fitted dose curve; in most records, active means well fitted curve in the direction sought with a large enough effect; inconclusive means small, poorly fitted or top-dose-only effect, or another doubt; inactive means no such curve, though single readings can be large; an effect the other way counts as inactive or inconclusive.

CCOC(=O)c1[nH]c2ccc(OC)cc2c1NC(=O)C(C)N1CCC2(CC1)OCCO2 (stereo unspecified)	Shiga inhibitor 49, Pf growth 48h inconclusive | CHX counter-2 inactive
C=C(C)C(=O)OCC1CN2C(CCC(C)C2c2ccc(Br)cc2)C(=O)O1 (stereo unspecified)	none (no result: Pf growth 96h, CHX counter-1, Shiga inhibitor, Pf growth 48h, NS1 inh)
CSCCC(NC(=O)c1cccc([N+](=O)[O-])c1)C(=O)OCC(=O)N1CCCC1=O (stereo unspecified)	none (no result: Giardia FBPA inh, CHX counter-1, Shiga inhibitor, NS1 inh)
COC(=O)c1c(NC(=O)c2ccn(C)n2)sc2c1CCC2	Shiga inhibitor 40 | CHX counter-2 inconclusive
O=C(/C=C/c1ccc(Cl)cc1)N1CCN(Cc2ccccc2)CC1	Pf growth 96h inconclusive, Shiga inhibitor 25 (no result: Pf growth 48h) | CHX counter-2 inactive
Cc1nn(CC(=O)N2CCC(N3CCCCC3)CC2)c(=O)c2c1sc1ccccc12	none
CCOC(=O)Nc1ccc2c(c1)Nc1ccccc1S2	Shiga inhibitor 31 (no result: Pf growth 96h) | CHX counter-2 inactive
COc1ccccc1Nc1cc(C(=O)N2CCc3ccccc3C2)c2ccccc2n1	Pf growth 96h inconclusive, Shiga inhibitor 30, Pf growth 48h inconclusive (no result: NS1 inh) | CHX counter-2 inactive
Cc1cc(S(=O)(=O)N2CCN(C(=O)CCC(=O)N3CCOCC3)CC2)ccc1Br	none
O=C(Nc1ccc(S(=O)(=O)N2CCOCC2)cc1)C1CC(=O)N(c2ccc(F)cc2)C1 (stereo unspecified)	Pf growth 96h inconclusive, NS1 inh inconclusive
Cc1ccc(S(=O)(=O)N2CCC(C(=O)N[C@@H](Cc3ccccc3)C(=O)O)CC2)cc1	Shiga inhibitor 34 | CHX counter-2 inactive
COc1cccc(-c2csc(N3CCN(C(=O)Nc4ccc(F)cc4)CC3)n2)c1	Shiga inhibitor 34, Pf growth 48h inconclusive, NS1 inh inconclusive | CHX counter-2 inactive
COc1cc(/C=C(\C#N)c2nc3ccccc3[nH]2)cc(OC)c1O	Shiga inhibitor 64, Pf growth 48h inconclusive | CHX counter-2 inconclusive
CC1=C(C)C(OCCBr)N(c2cc(O)c(Cl)cc2F)C1=O (stereo unspecified)	Shiga inhibitor 43 | CHX counter-2 inactive
COc1ccc(NC(=O)CN2CCN(c3nc(-c4ccc(F)cc4)cs3)CC2)c(OC)c1	Shiga inhibitor 36 | CHX counter-2 inactive
COc1cccc(NC(=O)CN(C)C(=O)c2ccc(OCc3ccccc3)c(OC)c2)c1	none (no result: Giardia FBPA inh, CHX counter-1, Shiga inhibitor, NS1 inh)
Cn1c(=O)c2[nH]c(CS(=O)(=O)Cc3nc4c([nH]3)c(=O)n(C)c(=O)n4C)nc2n(C)c1=O	none (no result: Pf growth 96h, Giardia FBPA inh, CHX counter-1, Shiga inhibitor, Pf growth 48h)
COc1ccccc1NC(=O)C(=O)N/N=C(\C)CC(=O)Nc1ccc(OCc2ccccc2)cc1	none
CCSc1nnc(-c2ccc(S(=O)(=O)N3CCCC3)cc2)n1C	Shiga inhibitor 67, Pf growth 48h inconclusive | CHX counter-2 inactive
CC(=O)Nc1ccc(N2N=C(C)C(N=Nc3ccccc3)C2=O)cc1 (stereo unspecified)	Shiga inhibitor 53 | CHX counter-2 inconclusive
CC(=O)c1cnc(-c2cccc(Cl)c2)s1	none
COc1ccc(N2CCN(Cc3csc(C)c3-c3ccc(C)cc3)CC2)cc1	Giardia FBPA inh inconclusive, Shiga inhibitor 40, Pf growth 48h 10µM | CHX counter-2 inactive
COc1ccc(NC2=CC(c3ccccc3)N(c3ccc(OC)cc3)C2=O)cc1 (stereo unspecified)	Shiga inhibitor 65 | CHX counter-2 inactive
CCOC(=O)c1cnc2c(-c3cccc(Br)c3)cnn2c1C	Shiga inhibitor active | CHX counter-2 2.8µM
COc1ccc(NC(=O)NC2(C(=O)N3CCCC(C)C3)CCCCC2)cc1 (stereo unspecified)	none (no result: Giardia FBPA inh)
O=C(NNC(=O)c1nc(Cl)ccc1Cl)c1ccc(F)cc1	Shiga inhibitor 24 (no result: Giardia FBPA inh) | CHX counter-2 inactive
CC1CCc2sc(C(=O)NN)cc2C1 (stereo unspecified)	Shiga inhibitor 36 (no result: NS1 inh) | CHX counter-2 inactive
Cc1ccc(-c2nnc(SCC(=O)NC3CCCC3)n2C)cc1	Pf growth 96h inconclusive, Shiga inhibitor 69 | CHX counter-2 inactive
COc1ccc(-c2cc(-c3ccccc3O)[nH]n2)cc1OC	Shiga inhibitor 81 | CHX counter-2 2.5µM
COC(=O)c1nn(-c2ccccc2)nc1-c1nn(-c2ccccc2)nc1C(=O)OC	Pf growth 96h inconclusive (no result: Pf growth 48h)
O=C(CSCc1ccc(Cl)cc1)N1CCOCC1	Shiga inhibitor 66 | CHX counter-2 inactive
COc1ccc(-n2nc(C(=O)NCC(=O)N3CCC(C(N)=O)CC3)c3ccccc3c2=O)cc1	Pf growth 96h inconclusive
O=C(CN1CCNCC1)NCCSc1ccc(Cl)cc1	none (no result: NS1 inh)
